# ATXN2 expr inh: reduces ATXN2 reporter expression in HEK-293 cells. HEK-293 ATXN2-luciferase reporter, luminescence, 24 h. Potency, µM (highest dose often 57 µM), actives largely listed as inhibitors. 0.72% of 360,000 active. AID 1745845; also: nearly all actives have a fitted effect of over 55% in size
#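 qHTS (up to 57 uM final) was run with 24 h compound exposure of reporter cells at 37 °C. Each well was multiplexed: SteadyGlo luminescence measured ATXN2-luciferase expression after a fluorogenic Gly-Phe-AFC viability readout (25 uM final).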
# MCF10A rereplic: induces DNA re-replication in MCF 10a normal breast cells; Potency, µM (top dose mostly 46.1 µM), most hits filed as activators; MCF 10A DNA re-replication, Hoechst nuclear intensity, 48 h; AID 624296; 2.9% of 350,000 active; also: nearly all actives have a fitted effect of over 50% in size
# S2 tox: cell viability loss in ATXN counter-screen. S2 cells (HEK-293 line with an ATXN2-luciferase reporter) viability, CellTiter-Fluor protease fluorescence, 24 h. Potency, µM (highest dose often 56.7 µM), most hits filed as cytotoxic. 0.49% of 400,000 active; also: nearly all actives have a fitted effect of over 40% in size
# PINK1 modulator: changes PINK1 expression | AID 624263 | 0.2% of 410,000 active | Potency, µM (top dose mostly 76.6 µM), hits mostly activators | PINK1 immunofluorescence, high-content cytometry, 24 h; active = well fitted activation curve with a large enough effect; inconclusive = small, poorly fitted or top-dose-only effect; cell line not stated here; also: nearly all actives have a fitted effect of over 65% in size
#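 A stable cell line was treated with compounds at 5 concentrations for 24 hours, with CCCP as control. PINK1 levels and mitochondrial localization were measured by immunofluorescence with mitochondrial, cell and nuclear markers after fixation, read by laser-scanning cytometry.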
# SW480 rereplic: inducers of DNA re-replication in SW480 colon cancer cells | SW480 DNA re-replication, Hoechst DNA content imaging, 48 h | Potency, µM (titrated, usually from 46.1 µM), usual class: activators | 1.8% of 340,000 active | AID 624297; also: nearly all actives have a fitted effect of over 55% in size
#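 Cells (250 per well) received 23 nL compound or DMSO by pin tool and were kept 48 hr at 37 C, 5% CO2. Nuclei were then stained with Hoechst for 40 min and scanned for DNA content.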
# IL1B secr inh: inflammasome signaling inhibition, IL-1 beta readout; AID 743279; THP-1 LPS/ATP IL-1B secretion, AlphaLISA, 16 h; active compounds read low; 4.7% of 360,000 active; activity change, % at 57.5 µM; in the data active = activity change below about -50%; inconclusive = mostly about -30% to -49%
#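 Secreted IL-1B measured by AlphaLISA bead assay after 16 h compound exposure of THP-1 cells; compounds (final up to 57.5 uM) added 1 h before LPS (250 ng/mL) and ATP (1.25 mM) stimulation; lower signal means less secretion.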
# A number is an active result; 0 = inactive; ? = inconclusive; - = no result given; ! = not active in a repeat; [ ] = dose if it differs, or a comment. Only some compounds are listed: those with a hit (about 7.1% of all), similar ones and a draw of the others. Unless noted, calls follow the shape of the dose curve; as a rule, active = well fitted curve in the direction sought with a large enough effect; inconclusive = small, poorly fitted or top-dose-only effect, or another doubt; inactive = no such curve, though single readings can be large; an effect the other way counts as inactive or inconclusive.
SMILES,ATXN2 expr inh,MCF10A rereplic,S2 tox,PINK1 modulator,SW480 rereplic,IL1B secr inh
O=c1c2c(-c3ccccc3)csc2ncn1/N=C/c1cccc([N+](=O)[O-])c1O,0[11.3 µM],0,0,0,?,0
Cc1c(Cl)cccc1-n1ncc(C(=O)Nc2ccc(F)cc2F)c1C1CCN(C(=O)OC(C)(C)C)CC1,0,-,?,0,-,-
N#Cc1ccc(CN2CCN(C(=O)Cn3nc(C(N)=O)c4ccccc4c3=O)CC2)cc1,0,0,0,0,20.6µM,0
COc1ccc(-c2ccnc3nc(Sc4ncc(C(F)(F)F)cc4Cl)nn23)cc1,0,0,0,0,0,0
CCOC(=O)N1CCC(=C2c3ccc(Cl)cc3CCc3cccnc32)CC1,14µM!,23µM!,?,0,?,0
Fc1ccc(Nc2c(-c3ccco3)nc3ccccn23)cc1,0,0,0,0,0,-64
Cc1cccc(C)c1NC(=O)c1oc2c(c1C)-c1nn(Cc3ccccc3)cc1CC2,-,-,-,0,-,-
CCCCCCCCN1C(=O)[C@H](CC(=O)N2CCN(C(=O)OCC)CC2)C[C@@]2(C(=O)OC)CC(C)(C)CC=C12,-,-,-,-,-,0
CCN(CC)CCn1c(NC(=O)c2ccc(C)cc2)nc2ccccc21,0,0,0,0,0,0
Nc1c(Cl)cc2c(c1Oc1ccccc1)C(=O)c1ccccc1C2=O,0,13µM,0,-,?,-71
CCN(CC)C(=O)c1sc2c(c1C)c(=O)n(-c1ccc(Cl)c(Cl)c1)c(=O)n2Cc1cc(=O)n2ccccc2n1,0,-,0,0,-,-
Cc1cc(C(=O)N2CCCC(N3CCN(c4cccc(C(F)(F)F)c4)CC3)C2)c(C)o1 (configuration not stated),0,?,0,0,18µM,?
COc1ccc(Nc2cc(C)c3cc(NC(=O)COc4cccc(C)c4)ccc3n2)cc1,?,-,?,0,-,-
CCOC(=O)c1ccc(OCC2c3cc(OC)c(OC)cc3CCN2C(=O)c2ccc(S(=O)(=O)N3CCCC3)cc2)cc1 (configuration not stated),0,-,0,0,-,-
CCOC(=O)C1=C(CN2CCN(c3ccccc3F)CC2)NC(=O)NC1c1ccc(OC)cc1 (configuration not stated),-,-,-,0,-,-
CCOC(=S)SCC(=O)Nc1nc(-c2ccc(Br)cc2)cs1,?,8.2µM,?,0,?,-100
CCC(C)(C)n1nnnc1C(c1cc2cccc(C)c2[nH]c1=O)N1CCCC1 (configuration not stated),0,0,?,0,0,0
CN(CCC#N)C(=O)COC(=O)c1ccccc1C(=O)c1ccc(Cl)c([N+](=O)[O-])c1,0[11.3 µM],9.2µM,-,0,0,-106
CCCCCC(=O)N1C[C@@H](n2cc(-c3ccc(F)cc3)nn2)[C@H](O)C[C@@H]1c1ccc(C)cc1,?,-,16µM,?,-,0
O=C(CSc1nc(=O)[nH]c2c1CCCC2)Nc1ccccc1C(F)(F)F,-,-,-,0,-,-
O=C(Nc1ccccc1)c1nnsc1S(=O)c1ccc(Cl)cc1 (configuration not stated),?,?,?,0,23µM,-107
Cc1oc(-c2cccs2)nc1CN1CCC(CO)(CCOc2ccccc2)CC1,0,?,0,0,?,-83
CC(C)Oc1ccc(CNC(=O)CCCn2c(=O)c3cccn3c3cccnc32)cc1,-,-,-,0,-,-
COc1cc(NC(=O)C/C(C)=N/NC(=O)c2cccs2)c(OC)cc1Cl,0,?,0,0,?,0
Cc1cc(C(=O)N/N=C/c2ccc([N+](=O)[O-])cc2)c2ccccc2n1,?,?,0,0,13µM,0
SMILES,ATXN2 expr inh,MCF10A rereplic,S2 tox,PINK1 modulator,SW480 rereplic,IL1B secr inh
Cn1cnc([N+](=O)[O-])c1Sc1ccc(Br)cc1,-,6.5µM,0,0,?,?
CCN(C(=O)CN1CCCC(C)C1)c1c(N)n(Cc2ccccc2)c(=O)[nH]c1=O (configuration not stated),0,0,0,0,0,0
Cc1ccc(N=c2c([N+](=O)[O-])nn(-c3ccccc3)n2O)c(C)c1,0,10µM,0,0,?,0
O=c1c2c(nc3cc(-c4cccc(Cl)c4)[nH]n13)CCC2,0,?,0,0,0,0
Cc1cc(C2=NNC(=NCCc3ccccc3)SC2)c(C)n1CC1CCCO1 (configuration not stated),0,0,0,?,0,-77
CN(C(=O)c1cccc(NC(=O)Cc2ccc(NC(=O)C3CCCN(C(=O)C4CCCCC4)C3)cc2)c1)C1CCCC1 (configuration not stated),0,0,0,0,?,0
C[C@H](CO)N1C[C@H](C)[C@@H](CN(C)S(C)(=O)=O)Oc2c(NC(=O)Nc3ccc4c(c3)OCO4)cccc2C1=O,0,0,0,0,0,0
Cc1ccc(N(CCC(=O)O)S(=O)(=O)c2ccccc2)cc1,0,0,0,0,0,0
Cc1cc(NC(=O)CSc2nc(C(C)(C)C)nc3ccccc23)no1,0,?,?,0,?,0
O=[N+]([O-])c1ccc(-c2csc(Nc3ccccc3)n2)cc1,-,-,-,0,-,-
O=C1c2ccccc2-c2nc3ccccc3nc21,0,0,0,0,0,0
COc1cccc(N2CCN(C(=O)CN3C(=O)COc4ccc(S(=O)(=O)N5CCC(C)CC5)cc43)CC2)c1,0,-,?,0,-,-
CC(/C=C1\SC(=S)N(NC(=O)c2ccccc2C)C1=O)=C\c1ccccc1,0,10.3µM,0,?,0,0
CC(NCC(O)COc1ccc(S(=O)(=O)N2CCOCC2)cc1)c1ccccc1 (configuration not stated),0,0,0,0,0,0
Cc1ccc(C)c(C(C)NC(=O)c2ccc(Br)o2)c1 (configuration not stated),0,0,0,0,0,-57.2
CC(=O)c1ccc(OCc2nnn(CC(=O)O)c2-c2ccccc2)cc1,0,-,0,0,-,-69
c1cc(-c2cnn3cc(-c4ccc(OCCN5CCCCC5)cc4)cnc23)ccn1,3.85µM,-,-,-,-,-
COC(=O)c1ccccc1NC(=O)CSc1nnnn1-c1ccc(C)cc1C,0,12.6µM,0,0,?,0
Cc1cc(C)c2cc(C)c3nnc(SCC(=O)NCc4ccc5c(c4)OCO5)n3c2c1,0,0,0,0,0,-59
COCCOC(=O)c1[nH]c2c(c1C)C(=O)CC(c1cc(OC)ccc1OC)C2 (configuration not stated),0,?,0,0,13µM,0
COc1ccc(C(=O)NNC(=S)NC(=O)C(C)(C)C)cc1,?,0,?,0,0,-102
Cc1cc(N/N=C/c2c(O)ccc3ccccc23)nc(-c2ccccc2O)n1,?,3.26µM,0,44.7µM,13µM,0
O=S1(=O)CCC(NC(=S)Nc2ccc3ccccc3c2)C1 (configuration not stated),0,0,0,0,0,0
Oc1ccccc1CNc1ccc(OC(F)(F)F)cc1,0,0,0,0,0,-89.2
Cc1ccc(C(=O)Nc2cccc(C(F)(F)F)c2)cc1NC(=O)c1csc(-c2ccncc2)n1,?,0,?,0,0,0
Cc1nc2c(-c3ccc(Cl)cc3)cnn2c2c1CCC2,0,21µM,-,0,0,0
O=C(CSc1ccc(-c2cccc([N+](=O)[O-])c2)nn1)N1CCCCCC1,0,0,0,0,0,-54
